The results in this text go back to ChEMBL document CHEMBL1961873, “Compounds: GSK PKIS; Assays: Nanosyn kinase panel” (2012).

Broadly, the inhibition is the change of the read-out against control, counted positive when it falls.

The target in assay [1] is Mitogen-activated protein kinase 3 (Homo sapiens) (UniProt P27361). As to conditions: at 1 µM.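 Also: values are mean percent inhibition of MAPK3.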
Assay [2] deals with SRSF protein kinase 3 (Homo sapiens) (UniProt Q9UPE1). As to conditions: at 0.1 µM.
SRSF protein kinase 3 (Homo sapiens), sequence (Q9UPE1 whole entry): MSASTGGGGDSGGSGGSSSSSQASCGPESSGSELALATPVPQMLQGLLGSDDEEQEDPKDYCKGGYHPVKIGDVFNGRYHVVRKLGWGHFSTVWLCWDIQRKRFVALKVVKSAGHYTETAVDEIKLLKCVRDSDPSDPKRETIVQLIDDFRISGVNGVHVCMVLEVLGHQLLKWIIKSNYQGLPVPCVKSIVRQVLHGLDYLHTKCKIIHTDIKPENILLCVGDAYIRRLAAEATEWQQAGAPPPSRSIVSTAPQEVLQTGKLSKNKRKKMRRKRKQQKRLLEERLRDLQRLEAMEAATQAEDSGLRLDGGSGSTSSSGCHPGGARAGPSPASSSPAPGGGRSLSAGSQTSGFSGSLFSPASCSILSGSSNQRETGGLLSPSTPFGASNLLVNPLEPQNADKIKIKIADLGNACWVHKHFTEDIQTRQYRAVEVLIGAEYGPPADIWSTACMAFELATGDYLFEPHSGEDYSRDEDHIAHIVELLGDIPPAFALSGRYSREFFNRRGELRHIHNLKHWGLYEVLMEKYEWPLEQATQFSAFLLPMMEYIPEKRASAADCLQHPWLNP
The target is the same in assay [3]. As to conditions: at 1 µM.
Assay [4] deals with Mitogen-activated protein kinase 14 (Homo sapiens) (UniProt Q16539). As to conditions: at 0.1 µM.
Mitogen-activated protein kinase 14 (Homo sapiens), sequence (Q16539 whole entry): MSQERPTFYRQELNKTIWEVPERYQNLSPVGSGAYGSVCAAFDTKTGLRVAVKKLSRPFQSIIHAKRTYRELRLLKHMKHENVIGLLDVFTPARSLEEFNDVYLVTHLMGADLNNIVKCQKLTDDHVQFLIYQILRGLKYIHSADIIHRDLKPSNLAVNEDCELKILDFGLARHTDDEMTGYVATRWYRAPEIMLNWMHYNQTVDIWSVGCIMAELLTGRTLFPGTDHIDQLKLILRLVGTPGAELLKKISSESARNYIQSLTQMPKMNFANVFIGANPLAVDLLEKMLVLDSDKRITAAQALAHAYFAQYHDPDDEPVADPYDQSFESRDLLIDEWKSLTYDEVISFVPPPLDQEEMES
Assay [5] has the same target. The note with it: at 1 µM.
Assay [6] has as its target Mitogen-activated protein kinase 11 (Homo sapiens) (UniProt Q15759). The note with it: at 0.1 µM.
The target is the same in assay [7]. As to conditions: at 1 µM.
Assay [8] has as its target T1, Mitogen-activated protein kinase 13 (Homo sapiens) (UniProt O15264).
T1 sequence (whole entry): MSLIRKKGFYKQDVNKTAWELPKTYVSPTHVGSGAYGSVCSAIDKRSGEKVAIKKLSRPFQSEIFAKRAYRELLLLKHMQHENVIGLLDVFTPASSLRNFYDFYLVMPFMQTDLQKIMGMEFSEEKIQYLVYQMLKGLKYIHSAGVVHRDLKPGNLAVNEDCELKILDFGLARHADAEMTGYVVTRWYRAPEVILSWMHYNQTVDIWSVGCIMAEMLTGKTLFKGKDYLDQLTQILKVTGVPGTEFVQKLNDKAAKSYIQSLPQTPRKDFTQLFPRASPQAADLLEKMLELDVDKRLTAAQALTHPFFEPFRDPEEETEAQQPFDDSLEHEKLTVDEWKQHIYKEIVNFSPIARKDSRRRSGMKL
The note with it: at 0.1 µM.

Assay [9] concerns the target T1, Mitogen-activated protein kinase 13 (Homo sapiens). The note with it: at 1 µM.
Assay [10] concerns the target T2, Mitogen-activated protein kinase 12 (Homo sapiens) (UniProt P53778).
T2 sequence (whole entry): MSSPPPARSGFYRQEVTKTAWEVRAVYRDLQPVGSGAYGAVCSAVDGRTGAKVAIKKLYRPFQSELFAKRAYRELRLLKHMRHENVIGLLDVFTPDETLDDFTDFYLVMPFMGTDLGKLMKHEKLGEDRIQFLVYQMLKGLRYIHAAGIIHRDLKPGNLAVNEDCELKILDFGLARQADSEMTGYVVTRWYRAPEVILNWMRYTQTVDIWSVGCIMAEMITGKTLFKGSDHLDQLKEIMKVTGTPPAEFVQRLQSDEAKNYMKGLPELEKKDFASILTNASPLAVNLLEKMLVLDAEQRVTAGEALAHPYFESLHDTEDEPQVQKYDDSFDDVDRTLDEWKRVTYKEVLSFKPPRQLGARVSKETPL
As to conditions: at 0.1 µM.

In assay [11] the target is T2, Mitogen-activated protein kinase 12 (Homo sapiens). As to conditions: at 1 µM.
Assay [12] addresses SRSF protein kinase 1 (Homo sapiens) (UniProt Q96SB4). As to conditions: at 0.1 µM.
Assay [13] shares this target. As to conditions: at 1 µM.
Assay [14] concerns the target Phosphatidylinositol 4,5-bisphosphate 3-kinase catalytic subunit alpha isoform (Homo sapiens) (UniProt P42336). As to conditions: at 0.1 µM.
For assay [15] the target is unchanged. The note with it: at 1 µM.
Assay [16] concerns the target T3, Phosphatidylinositol 4,5-bisphosphate 3-kinase catalytic subunit delta isoform (Homo sapiens) (UniProt O00329).
T3 sequence (whole entry): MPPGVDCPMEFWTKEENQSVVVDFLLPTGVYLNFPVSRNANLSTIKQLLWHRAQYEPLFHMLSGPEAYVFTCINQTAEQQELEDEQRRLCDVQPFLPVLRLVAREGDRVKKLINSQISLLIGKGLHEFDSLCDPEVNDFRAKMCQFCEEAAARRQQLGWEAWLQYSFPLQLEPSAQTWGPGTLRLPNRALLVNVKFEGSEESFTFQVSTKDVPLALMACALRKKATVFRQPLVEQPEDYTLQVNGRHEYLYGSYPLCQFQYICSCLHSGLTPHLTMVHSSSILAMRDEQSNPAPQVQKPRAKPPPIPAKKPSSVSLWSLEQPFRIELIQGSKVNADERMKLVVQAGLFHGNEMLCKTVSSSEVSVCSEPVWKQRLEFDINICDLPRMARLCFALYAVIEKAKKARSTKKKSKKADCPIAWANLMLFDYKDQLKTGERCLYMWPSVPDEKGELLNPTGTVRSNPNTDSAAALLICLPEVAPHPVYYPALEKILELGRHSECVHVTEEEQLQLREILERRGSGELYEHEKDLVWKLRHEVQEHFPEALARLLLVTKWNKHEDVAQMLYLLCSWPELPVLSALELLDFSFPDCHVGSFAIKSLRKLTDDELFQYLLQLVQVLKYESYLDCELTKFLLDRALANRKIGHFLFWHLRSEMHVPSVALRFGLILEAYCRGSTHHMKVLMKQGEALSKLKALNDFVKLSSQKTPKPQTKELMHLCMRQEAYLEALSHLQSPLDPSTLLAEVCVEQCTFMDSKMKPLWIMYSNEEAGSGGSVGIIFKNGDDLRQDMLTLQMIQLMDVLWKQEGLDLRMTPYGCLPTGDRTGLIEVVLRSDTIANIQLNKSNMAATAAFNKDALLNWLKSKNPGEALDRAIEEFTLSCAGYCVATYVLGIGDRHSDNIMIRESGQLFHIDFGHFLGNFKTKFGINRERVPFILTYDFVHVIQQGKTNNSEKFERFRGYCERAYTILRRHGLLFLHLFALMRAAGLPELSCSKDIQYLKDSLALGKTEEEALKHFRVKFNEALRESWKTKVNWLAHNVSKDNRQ
As to conditions: at 0.1 µM.

The target of assay [17] is T3, Phosphatidylinositol 4,5-bisphosphate 3-kinase catalytic subunit delta isoform (Homo sapiens). As to conditions: at 1 µM.
The target in assay [18] is Phosphatidylinositol 4-kinase beta (Homo sapiens) (UniProt Q9UBF8). The note with it: at 0.1 µM.
Phosphatidylinositol 4-kinase beta (Homo sapiens), sequence (Q9UBF8 2-816 limits assumed): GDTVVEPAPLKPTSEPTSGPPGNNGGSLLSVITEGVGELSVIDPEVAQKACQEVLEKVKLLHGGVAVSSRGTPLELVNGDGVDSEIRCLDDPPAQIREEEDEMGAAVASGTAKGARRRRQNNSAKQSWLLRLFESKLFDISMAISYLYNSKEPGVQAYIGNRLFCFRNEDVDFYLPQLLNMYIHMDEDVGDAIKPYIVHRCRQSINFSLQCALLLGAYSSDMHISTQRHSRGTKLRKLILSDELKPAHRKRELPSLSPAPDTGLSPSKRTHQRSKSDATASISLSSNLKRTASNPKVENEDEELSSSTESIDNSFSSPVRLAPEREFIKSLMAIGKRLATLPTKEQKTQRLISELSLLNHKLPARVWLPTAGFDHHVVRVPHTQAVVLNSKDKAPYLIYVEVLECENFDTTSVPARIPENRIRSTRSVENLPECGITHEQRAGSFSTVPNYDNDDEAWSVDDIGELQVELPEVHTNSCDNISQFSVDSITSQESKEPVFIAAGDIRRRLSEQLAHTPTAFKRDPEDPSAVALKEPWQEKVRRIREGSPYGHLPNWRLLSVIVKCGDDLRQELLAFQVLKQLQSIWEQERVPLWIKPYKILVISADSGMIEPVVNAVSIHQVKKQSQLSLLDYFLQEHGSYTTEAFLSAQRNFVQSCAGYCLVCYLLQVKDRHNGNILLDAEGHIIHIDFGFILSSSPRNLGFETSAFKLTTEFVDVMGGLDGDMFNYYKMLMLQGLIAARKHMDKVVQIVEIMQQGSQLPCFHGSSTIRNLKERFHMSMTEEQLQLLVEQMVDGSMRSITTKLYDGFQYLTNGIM
For assay [19] the target is unchanged. As to conditions: at 1 µM.
In assay [20] the target is Sphingosine kinase 1 (Homo sapiens) (UniProt Q9NYA1). As to conditions: at 0.1 µM.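 Also: mean percent inhibition of SPHK1 activity, measured within the GSK PKIS screening panel.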
Sphingosine kinase 1 (Homo sapiens), sequence (Q9NYA1 whole entry): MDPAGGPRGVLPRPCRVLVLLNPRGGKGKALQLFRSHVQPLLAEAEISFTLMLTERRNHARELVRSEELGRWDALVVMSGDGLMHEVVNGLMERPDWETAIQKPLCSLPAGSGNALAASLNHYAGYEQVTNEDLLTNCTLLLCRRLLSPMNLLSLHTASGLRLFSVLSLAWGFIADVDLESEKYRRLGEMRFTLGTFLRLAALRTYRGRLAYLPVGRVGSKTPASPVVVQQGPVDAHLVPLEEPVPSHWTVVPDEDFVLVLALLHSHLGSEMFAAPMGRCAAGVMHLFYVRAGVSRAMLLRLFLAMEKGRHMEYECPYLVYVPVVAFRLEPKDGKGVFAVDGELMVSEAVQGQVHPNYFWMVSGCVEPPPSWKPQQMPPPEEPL

Each structure is given as a SMILES string.

SRSF protein kinase 1 (Homo sapiens), sequence (Q96SB4 whole entry): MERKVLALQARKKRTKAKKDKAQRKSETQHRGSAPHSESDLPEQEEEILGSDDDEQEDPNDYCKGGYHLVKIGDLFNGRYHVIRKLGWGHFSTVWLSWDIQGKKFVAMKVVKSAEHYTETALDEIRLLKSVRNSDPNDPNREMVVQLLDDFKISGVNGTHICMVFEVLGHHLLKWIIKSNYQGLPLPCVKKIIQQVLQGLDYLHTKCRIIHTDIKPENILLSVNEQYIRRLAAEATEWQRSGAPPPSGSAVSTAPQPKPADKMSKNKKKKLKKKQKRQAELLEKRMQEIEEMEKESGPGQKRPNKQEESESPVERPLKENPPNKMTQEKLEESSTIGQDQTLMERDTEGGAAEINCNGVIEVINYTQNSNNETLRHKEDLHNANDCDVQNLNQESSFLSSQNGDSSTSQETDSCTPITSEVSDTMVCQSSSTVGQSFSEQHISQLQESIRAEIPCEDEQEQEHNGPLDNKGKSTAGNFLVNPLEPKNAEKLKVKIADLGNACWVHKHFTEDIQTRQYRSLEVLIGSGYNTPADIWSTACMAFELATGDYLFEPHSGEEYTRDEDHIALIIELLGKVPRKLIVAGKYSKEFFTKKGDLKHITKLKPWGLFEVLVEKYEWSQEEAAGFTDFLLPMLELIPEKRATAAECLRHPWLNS
Mitogen-activated protein kinase 11 (Homo sapiens), sequence (Q15759 whole entry): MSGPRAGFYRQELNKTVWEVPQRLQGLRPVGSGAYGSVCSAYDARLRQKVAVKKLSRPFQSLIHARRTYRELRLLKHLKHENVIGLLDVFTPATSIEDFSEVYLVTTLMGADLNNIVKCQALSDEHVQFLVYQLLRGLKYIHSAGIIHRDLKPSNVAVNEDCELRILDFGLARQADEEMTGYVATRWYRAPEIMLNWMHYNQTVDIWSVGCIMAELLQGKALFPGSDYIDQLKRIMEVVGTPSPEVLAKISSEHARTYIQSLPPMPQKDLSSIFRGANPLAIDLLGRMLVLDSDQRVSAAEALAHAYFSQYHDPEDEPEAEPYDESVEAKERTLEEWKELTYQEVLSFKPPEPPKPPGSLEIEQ
Mitogen-activated protein kinase 3 (Homo sapiens), sequence (P27361 whole entry): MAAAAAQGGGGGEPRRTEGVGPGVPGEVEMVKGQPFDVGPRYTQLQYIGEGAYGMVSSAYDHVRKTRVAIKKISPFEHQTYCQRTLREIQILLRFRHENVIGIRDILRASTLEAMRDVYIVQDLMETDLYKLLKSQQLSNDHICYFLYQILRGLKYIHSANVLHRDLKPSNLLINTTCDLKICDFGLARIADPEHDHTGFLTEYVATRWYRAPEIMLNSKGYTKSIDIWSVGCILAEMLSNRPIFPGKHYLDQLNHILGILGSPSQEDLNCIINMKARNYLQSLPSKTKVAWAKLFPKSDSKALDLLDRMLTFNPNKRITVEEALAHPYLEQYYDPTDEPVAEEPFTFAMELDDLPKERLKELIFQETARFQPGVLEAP
Phosphatidylinositol 4,5-bisphosphate 3-kinase catalytic subunit alpha isoform (Homo sapiens), sequence (P42336 whole entry, canonical isoform): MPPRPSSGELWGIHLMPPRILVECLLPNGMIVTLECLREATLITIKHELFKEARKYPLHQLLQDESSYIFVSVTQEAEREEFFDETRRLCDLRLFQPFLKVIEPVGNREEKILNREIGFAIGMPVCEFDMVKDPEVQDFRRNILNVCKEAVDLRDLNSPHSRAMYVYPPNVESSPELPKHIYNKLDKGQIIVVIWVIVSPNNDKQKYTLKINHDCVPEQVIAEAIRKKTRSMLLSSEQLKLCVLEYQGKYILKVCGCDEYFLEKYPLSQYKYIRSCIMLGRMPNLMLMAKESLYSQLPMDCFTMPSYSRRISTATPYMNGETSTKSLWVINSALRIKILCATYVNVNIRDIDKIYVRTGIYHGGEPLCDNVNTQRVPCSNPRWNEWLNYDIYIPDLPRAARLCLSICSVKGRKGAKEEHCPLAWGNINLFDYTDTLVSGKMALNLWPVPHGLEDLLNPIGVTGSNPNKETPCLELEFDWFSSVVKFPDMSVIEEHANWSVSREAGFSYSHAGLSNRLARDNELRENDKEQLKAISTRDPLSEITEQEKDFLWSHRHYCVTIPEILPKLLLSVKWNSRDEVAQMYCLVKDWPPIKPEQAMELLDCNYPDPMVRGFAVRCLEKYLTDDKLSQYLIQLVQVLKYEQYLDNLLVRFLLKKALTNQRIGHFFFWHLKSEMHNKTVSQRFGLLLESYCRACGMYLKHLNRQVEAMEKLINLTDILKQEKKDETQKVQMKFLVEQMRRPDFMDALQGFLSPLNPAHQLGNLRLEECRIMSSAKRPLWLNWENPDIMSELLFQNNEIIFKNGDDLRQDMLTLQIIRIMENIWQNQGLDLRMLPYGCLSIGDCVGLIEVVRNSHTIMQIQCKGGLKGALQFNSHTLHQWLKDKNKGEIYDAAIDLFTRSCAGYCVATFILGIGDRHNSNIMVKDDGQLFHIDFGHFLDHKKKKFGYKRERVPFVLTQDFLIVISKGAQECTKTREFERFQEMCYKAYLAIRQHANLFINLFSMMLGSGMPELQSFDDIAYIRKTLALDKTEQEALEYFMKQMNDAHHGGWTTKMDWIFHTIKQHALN

On to `CNC(=O)c1cncc(/C=C/c2ccccc2Cl)c1`, for which the inhibition was 2.18% in assay [1]; -0.92% in assay [2]; 2.45% in assay [3]; -6.55% in assay [4]; -0.16% in [5]; 2.14% in assay [6]. The inhibition in assay [7] is 2.01%; in assay [8], 1.17%; in assay [9] it was -0.14%; in assay [10] it was -1.75%; in [11] it was -0.18%; in assay [12], 0.65%. For the same molecule, the inhibition is 3.33% in [13]; 1.22% in [14]; 1.59% in assay [15]; 0.5% in assay [16]; 0.38% in assay [17]; 3.54% in assay [18]. The inhibition in assay [19] came to 1.28%; in [20] it was 0.48%.
`CCNC(=O)O[C@H]1CN[C@H](C#Cc2cc3ncnc(Nc4ccc(OCc5cccc(F)c5)c(Cl)c4)c3s2)C1`: the inhibition was found to be 1.29% in assay [1]; 1.52% in assay [2]; 0.88% in assay [3]; 1.94% in assay [4]; 5.4% in assay [5]; 4.81% in assay [6]. Moreover, the inhibition in assay [7] is -1.11%; in assay [8], 1.7%; in assay [9], 2.64%; in assay [10] it was -0.39%; in [11], 0.98%; in [12], -1.03%. The inhibition is -0.8% in [13]; 3.18% in [14]; 29% in assay [15]; 2.96% in [16]; 17.2% in assay [17]; -1.09% in [18]. The inhibition was determined as 0.43% in assay [19] and 0.82% in assay [20].
With `Fc1ccc(-c2nn3ncccc3c2-c2ccnc(Nc3ccc4c(c3)OCCO4)n2)cc1`, the inhibition in assay [1] is 11.3%; in assay [2], -0.97%; in [3], -1.91%; in assay [4], 72%; in assay [5], 92.8%; in assay [6], 48.6%. The inhibition in assay [7] is 78.7%; in assay [8], 3.53%; in assay [9], 6.19%; in assay [10] it was 2.92%; in [11], 4.06%; in [12] it was -3.43%. Moreover, the inhibition is -6.44% in [13]; 3.44% in [14]; 6.99% in assay [15]; 3.64% in assay [16]; 9.87% in [17]; -5.48% in assay [18]. Moreover, the inhibition in assay [19] is -0.74%; in assay [20], 1.29%.
With `CN1CCC(n2cnc(-c3ccc(F)cc3)c2-c2ccnc(N)n2)CC1`, the inhibition is 3.12% in assay [1]; -0.19% in assay [2]; -0.82% in [3]; 49.7% in assay [4]; 83% in assay [5]; 5.11% in assay [6]. Also, the inhibition in [7] is 30.6%; in assay [8], 0.27%; in assay [9], 4.13%; in [10] it was 0.59%; in assay [11], 2.49%; in [12], -1.72%. The inhibition in assay [13] was -1.48%; in assay [14] it was 1.81%; in assay [15], 5.12%; in assay [16], 4.38%; in [17], 27.1%; in assay [18], 1.13%. Also, the inhibition in [19] was 3.14%; in [20], -2.21%.
Consider `Nc1nc(-c2cccc(Cl)c2)c(-c2ccc3ncccc3n2)s1`, for which the inhibition in [1] is 2.62%; in [2] it was -1.86%; in assay [3], 0.63%; in assay [4], 8.73%; in assay [5] it was 50%; in assay [6], 5.89%. In addition, the inhibition worked out at 19.1% in assay [7]; 3.72% in [8]; 5.27% in [9]; 8.76% in assay [10]; 3.06% in [11]; 0.23% in [12]. Besides, the inhibition in assay [13] was 2.87%; in [14], 4.68%; in assay [15], 8.41%; in assay [16], 2.57%; in assay [17], 6.4%; in assay [18], 0.45%. The inhibition in assay [19] was -3.79%; in [20], -1.31%.
`CC(C)COC(=O)c1ccc2c(c1)/C(=C/Nc1ccc(S(N)(=O)=O)cc1)C(=O)N2`: the inhibition is 13.5% in assay [1]; -1.27% in assay [2]; -1.97% in [3]; -0.94% in [4]; -2.21% in assay [5]; -0.49% in assay [6]. Further, the inhibition in assay [7] was 7.86%; in [8] it was -1%; in [9], 1.38%; in [10] it was 0.22%; in assay [11], -0.52%; in assay [12], -0.82%. For the same molecule, the inhibition is -1.99% in assay [13]; 3.8% in assay [14]; -1.43% in assay [15]; 0.18% in [16]; 2.64% in assay [17]; 4.22% in assay [18]. Further, the inhibition in assay [19] is -2.78%; in assay [20], 2.57%.
